Results: the supplement of paper PMC10127200
Counter-ions that a name gives are not always drawn.

Legend:
Test in all cases: Euclidean distance of Cell Painting phenotypic profile (signed KS, 77 features) to DMSO centroid (dimensionless distance); 5 or 10 uM (library dependent); higher = stronger phenotypic change vs DMSO (phenoactivity)
Details in all cases: 48 h
786-O = tested on: 786-O
Outline: (§1)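 Harmony extracted 77 features from 20X confocal images (9 fields/well) of stained cells, scoring each as a signed Kolmogorov-Smirnov statistic against same-plate vehicle wells. The cells, five cancer lines and a healthy fibroblast line, had received library compounds for 48 h at 10 or 5 uM depending on library, with 0.1% DMSO final. Phenoactivity is the Euclidean distance from each plate-position-corrected, correlation-weighted, top-dose replicate-averaged profile to the median vehicle profile.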

A549 = tested on: A549
Outline: as §1

DU145 = tested on: DU145
Outline: as §1

FB = tested on: FB
Outline: as §1

HEPG2 = tested on: HEPG2
Outline: as §1

OVCAR4 = tested on: OVCAR4
Outline: as §1

Structure (SMILES)	Euclidean distance (786-O)	Euclidean distance (A549)	Euclidean distance (DU145)	Euclidean distance (FB)	Euclidean distance (HEPG2)	Euclidean distance (OVCAR4)
COc1cc2c(cc1OC)-c1cc3ccc(OC)c(OC)c3c[n+]1CC2 [Palmatine]	0.525	0.996	0.565	0.73	1.18	0.631
Cc1cc(C)nc(O)n1.O=C(Nc1ccc([N+](=O)[O-])cc1)Nc1ccc([N+](=O)[O-])cc1 [Nicarbazin]	1.37	1.24	0.953	1.62	0.833	1.15
Nc1ncnc2n[nH]c(Nc3ccc(F)cc3)c12	0.861	2.17	1.25	1.67	0.599	1.4
O=C1CN2Cc3c(ccc(Cl)c3Cl)N=C2N1 [Anagrelide HCl]	0.871	0.869	0.905	1.18	1.01	1.53
COc1ccccc1N1CCN(CCCNc2cc(=O)n(C)c(=O)n2C)CC1 [Urapidil HCl]	1.39	0.9	0.94	0.778	0.34	0.898
CCCCN1CCCCC1C(=O)Nc1c(C)cccc1C (stereo not drawn) [Bupivacaine HCl]	1.38	0.594	1.45	0.904	0.991	1.15
COc1cccc(C=NCCN=Cc2cccc(OC)c2[O-])c1[O-].[Cl-].[Mn+3]	1.28	0.596	0.577	0.887	2.11	1.14
Cc1ccc(NC(=O)c2ccc(CN3CCN(C)CC3)cc2)cc1Nc1nccc(-c2cccnc2)n1 [Imatinib Mesylate (STI571)]	1.63	2	1.67	2.28	1.61	1.55
O=C(NCc1ccncc1)C12CC3CC(C1)CC(c1ccc(Cl)cc1)(C3)C2	1.47	1.24	1.1	0.743	0.955	0.981
Cc1c(-c2cnccn2)ssc1=S [Oltipraz]	1.13	0.941	0.666	0.877	1.11	1.3
CCNC(=O)[C@@H]1CCCN1C(=O)[C@H](CCCNC(=N)N)NC(=O)[C@H](CC(C)C)NC(=O)[C@@H](CC(C)C)NC(=O)[C@H](Cc1ccc(O)cc1)NC(=O)[C@H](CO)NC(=O)[C@H](Cc1c[nH]c2ccccc12)NC(=O)[C@H](Cc1c[nH]cn1)NC(=O)[C@@H]1CCC(=O)N1 [Leuprolide Acetate]	0.73	0.754	0.992	0.659	0.515	0.971
CN1C[C@@H]2C[C@H]1CN2c1cc2c(cc1F)c(=O)c(C(=O)O)cn2C1CC1 [Danofloxacin Mesylate]	1.72	1.87	1.14	0.963	1.05	0.974
COc1cc2c(Oc3ccc4[nH]c(C)cc4c3F)ncnc2cc1OCCCN1CCCC1 [Cediranib Maleate]	4.34	4.46	3.51	4.67	4.09	5.11
COc1cc2ncnc(Nc3ccc(F)c(Cl)c3)c2cc1OCCCN1CCOCC1 [Gefitinib hydrochloride]	1.01	1.23	1.18	0.779	0.482	1.31
Nc1nc(NC2CC2)c2ncn([C@H]3C=C[C@@H](CO)C3)c2n1 [Abacavir]	1.46	0.752	1.02	1.21	0.494	1.25
C[C@@H]1NC(=O)[C@@H](N)CNC(=O)[C@H](C2CCNC(=N)N2)NC(=O)/C(=C/NC(N)=O)NC(=O)[C@H](CNC(=O)CC(N)CCCN)NC1=O.N=C1NCC[C@H]([C@@H]2NC(=O)/C(=C/NC(N)=O)NC(=O)[C@H](CNC(=O)C[C@@H](N)CCCN)NC(=O)[C@H](CO)NC(=O)[C@@H](N)CNC2=O)N1 [Capreomycin Sulfate]	0.925	0.995	1.37	1.11	0.78	1.14
COc1cc(N2CCC(N3CCN(C)CC3)CC2)ccc1Nc1ncc(Cl)c(Nc2ccccc2S(=O)(=O)C(C)C)n1	2.54	3.06	2.48	3.6	1.66	3.35
CCC(CC)(NC(=O)C(C)C)C(=O)N[C@@H](CCCN=C(N)N)C(=O)NC1(C(=O)NC(c2ccc(F)cc2)c2ccc(F)cc2)CCCC1	0.761	0.796	1.14	0.736	0.712	0.893
C=CC(=O)Nc1cc2c(Nc3ccc(F)c(Cl)c3)ncnc2cc1OCCCN1CCOCC1 [Canertinib (CI-1033)]	1.57	2.51	1.4	1.25	0.69	2.05
CCCNc1nc(Nc2ccc(C#N)cc2)ncc1C#CCCCNC(=O)[C@H](C)N(C)C(=O)/C=C/CN(C)C	6.39	4.68	5.29	5.42	5	5.67
C1COC(NC(C2CC2)C2CC2)=N1 [Rilmenidine Phosphate]	1.48	0.742	1.06	1.07	1.13	1.02
CC1(C)CCC(C)(C)c2cc(NC(=O)c3ccc(C(=O)O)cc3)ccc21 [Tamibarotene]	1.13	1.55	1.77	3	0.884	1.24
O=c1ccn(C2OC(COP(=O)(O)O)C(O)C2O)c(=O)[nH]1 (stereo not drawn) [Uridine 5'-monophosphate]	1.18	1.21	1.33	1.3	1.01	1.23
Cc1cccc(C)c1OCC(C)N (stereo not drawn) [Mexiletine HCl]	0.988	0.742	0.639	1.07	0.966	0.836

Structure (SMILES)	Euclidean distance (786-O)	Euclidean distance (A549)	Euclidean distance (DU145)	Euclidean distance (FB)	Euclidean distance (HEPG2)	Euclidean distance (OVCAR4)
C[C@@]12C[C@@]3(O)O[C@@H](O1)[C@]1(COC(=O)c4ccccc4)[C@H]3C[C@@]12O[C@@H]1O[C@H](CO)[C@@H](O)[C@H](O)[C@H]1O [Paeoniflorin]	1.19	0.375	0.983	0.985	0.474	1.17
Cc1cc(Nc2ccc(NC(=O)c3ccc(Nc4ccnc5ccccc45)cc3)cc2)nc(N)n1	1.66	3.02	1.42	5.18	0.532	3.29
CCCN[C@H]1CCc2nc(N)sc2C1 [Pramipexole dihydrochloride]	0.969	0.801	1.16	1.09	0.46	1.16
CC(C)(C)c1cnc(CSc2cnc(NC(=O)C3CCNCC3)s2)o1	2.67	3.69	2.93	3.38	2.81	3.27
N#Cc1cc(-c2n[nH]c(-c3ccncc3)n2)ccn1 [Topiroxostat]	1.19	1.05	1.49	1.16	0.521	1.32
CCc1cccc2c3c([nH]c12)C(CC)(CC(=O)O)OCC3 (stereo not drawn) [Etodolac]	0.711	0.964	1.01	1.18	0.56	1.35
CCN(CC)C(=O)[C@@]1(c2ccccc2)C[C@H]1CN [Levomilnacipran Hydrochloride]	0.986	0.786	1.17	1.23	0.649	0.997
C=C[C@]1(C)C[C@@H](OC(=O)CS[C@@H]2C[C@H]3CC[C@@H](C2)N3C)[C@]2(C)[C@H](C)CC[C@]3(CCC(=O)[C@H]32)[C@@H](C)[C@@H]1O [Retapamulin]	1.44	1.81	1.32	1.51	1.51	1.59
Cc1[nH]cnc1CN1CCc2c(c3ccccc3n2C)C1=O [Alosetron Hydrochloride]	1.67	0.744	0.859	0.731	0.664	1.33
CC1CS(=O)(=O)CCN1/N=C/c1ccc([N+](=O)[O-])o1 (stereo not drawn) [Nifurtimox]	1.55	0.675	1.08	0.936	1.04	1.33
COc1ccc(F)c(F)c1C(=O)c1cnc(NC2CCN(S(C)(=O)=O)CC2)nc1N	2.79	3.51	2.68	2.58	3.18	4.31
OC(CNCC(O)C1CCc2cc(F)ccc2O1)C1CCc2cc(F)ccc2O1 (stereo not drawn) [Nebivolol]	1.39	1.67	0.832	1.65	2.26	1.58
CCN1CCN(Cc2ccc(Nc3ncc(F)c(-c4cc(F)c5nc(C)n(C(C)C)c5c4)n3)nc2)CC1 [Abemaciclib]	4.11	4.37	3.65	4.04	3.81	3.89
CN1C(C(=O)Nc2ccccn2)=C(O)c2sc(Cl)cc2S1(=O)=O [Lornoxicam]	0.853	0.623	0.95	0.965	1	0.799
CC(C)(C)c1cc(NC(=O)Nc2ccc(-c3cn4c(n3)sc3cc(OCCN5CCOCC5)ccc34)cc2)no1 [Quizartinib (AC220)]	3.28	2.67	1.42	1.43	2.93	1.37
COc1cc2c(cc1OC)[C@@H]1Cc3ccc(OC)c(OC)c3CN1CC2 [Tetrahydropalmatine]	0.584	0.856	0.447	0.696	0.585	0.757
FC(F)(c1ccc2ncccc2c1)c1nnc2ccc(-c3ccncc3)nn12	1.6	0.84	2.54	0.717	1.24	1.2
Cc1cccc(-c2nn3c(c2-c2ccnc4ccc(C(N)=O)cc24)CCC3)n1	1.39	1.06	0.926	1.47	1.04	1.18
Nc1c(CC(=O)O)cccc1C(=O)c1ccccc1 [Amfenac Sodium Monohydrate]	1.3	0.843	0.909	1.46	0.424	1.11
Cc1ccnc(NS(=O)(=O)c2ccc(N)cc2)n1 [Sulfamerazine]	1.24	0.793	0.847	0.862	0.67	1.2
N[C@@H]1CONC1=O [D-Cycloserine]	1.67	1.18	1.43	0.939	0.865	0.96
CC[C@H]1OC(=O)[C@H](C)[C@@H](O[C@H]2C[C@@](C)(OC)[C@@H](O)[C@H](C)O2)[C@H](C)[C@@H](O[C@@H]2O[C@H](C)C[C@H](N(C)C)[C@H]2O)[C@](C)(O)C[C@@H](C)CN(C)[C@H](C)[C@@H](O)[C@]1(C)O [Azithromycin]	0.885	0.638	1.38	1.53	2.1	1.08
Oc1cccc(O)c1 [Resorcinol]	1.3	1.19	0.938	1.24	1.33	1.05
Cc1ccc(C(=O)N(CCCN)[C@@H](c2nc3cc(Cl)ccc3c(=O)n2Cc2ccccc2)C(C)C)cc1	3.64	3.18	4.25	2.49	3.84	3.78
